Assay results taken from PubChem BioAssay AID651956 (Broad Institute, 2012).
Results with a measured potency or affinity are listed apart. Inconclusive results are not listed. The source made the active and inactive calls.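 The calls were made as follows: active = in every test run, a fitted half-maximal concentration for signal decrease at or below twice the highest tested concentration; inconclusive = runs disagree, flat 30 to 70% decrease, or poor fit; inactive = the rest.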

Test: miR-122 activators in hepatoma reporter cells, dose response, cell-based, Huh7 psiCHECK-miR122, Renilla luciferase, cherry-picked (AID 651956);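 also: Renilla luciferase from a miR-122 sensor reporter so lower signal means miR-122 activation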

SMILES	outcome
COc1ccc(C(=O)N2C[C@H]3[C@@H](c4ccccc42)[C@@H](CO)N3C(=O)Cc2ccccn2)cc1	inactive
COc1ccc(-c2ccc(C#N)c(OC(=O)c3c(Cl)cccc3Cl)n2)cc1	inactive
Oc1ccc(/C=N/Nc2nccnc2Cl)c(O)c1	inactive
CCCNC(=O)C[C@@H]1CC[C@@H]2[C@H](COc3ccc(NC(=O)c4cc(F)cc(F)c4)cc3C(=O)N2C)O1	inactive
CCCC(=O)Nc1ccc2c(c1)C(=O)N(C)[C@H]1CC[C@@H](CC(=O)NCCN3CCCCC3)O[C@H]1CO2	inactive
COc1ccc(NC(=O)Cn2nnc(C(=O)NCc3ccccc3OC)c2N)cc1Cl	inactive
CCC(=O)N1[C@H](CN(C(C)C)S(C)(=O)=O)[C@@H](c2ccccc2)[C@@H]1CO	inactive
COC(=O)C[C@H]1CC[C@@H]2[C@@H](COc3ccc(NC(=O)c4cnccn4)cc3C(=O)N2C)O1	inactive
C=CCc1c(OC)ccc2ccc(=O)oc12	inactive
Cc1cc(C)c2c(c1)/C(=C/C(=O)c1ccc(Br)s1)C(=O)N2	inactive
O=C(CSc1nc2ccccc2s1)N1CCOCC1	inactive
COc1ccc(CN2CCc3c([nH]c4ccccc34)C2)c(OC)c1C	inactive
CCn1nnnc1SCC(=O)Nc1nnc(C(C)C)s1	inactive
COCC(=O)NC[C@H]1[C@@H](c2ccc(C3=CCCC3)cc2)[C@@H](CO)N1C(=O)C1CC1	inactive
COc1ccc(NS(=O)(=O)c2ccc(NC(=O)C(C)(C(F)(F)F)C(F)(F)F)cc2)nn1	inactive
CC(=O)N1[C@@H](CO)[C@@H](c2ccccc2)[C@@H]1CNC(=O)CN1CCOCC1	inactive
CNC(=O)C[C@H]1CC[C@@H]2[C@H](COc3ccc(NC(=O)NC(C)C)cc3C(=O)N2C)O1	inactive
Cc1cc(C(=O)Nc2ccc3c(c2)C(=O)N(C)[C@H]2CC[C@@H](CC(=O)N[C@@H](C)c4ccccc4)O[C@H]2CO3)no1	inactive
C/C=C/c1ccc([C@@H]2[C@@H](CNC(=O)c3ccncc3)N(C(=O)CC)[C@H]2CO)cc1	inactive
C/C=C/c1ccc([C@@H]2[C@H](CO)N(Cc3ccccn3)[C@H]2CNC(=O)CC)cc1	inactive
Cc1ccc(Nc2c(-c3ccccn3)nc3cc(C)ccn23)cc1	inactive
COCCN(C[C@@H]1[C@@H](c2ccccc2)[C@H](CO)N1C(=O)C1CCC1)C(C)=O	inactive
CN1C(=O)c2cc(NC(=O)c3cccc(F)c3)ccc2OC[C@@H]2O[C@@H](CC(=O)Nc3ccccc3)CC[C@@H]21	inactive
CC(C)c1ccc(CNC(=O)CSCC(=O)Nc2ccc3ccccc3c2)cc1	inactive
CN1C(=O)c2cc(NC(=O)c3cccc(F)c3)ccc2OC[C@H]2O[C@H](CC(=O)NC3CCC3)CC[C@@H]21	inactive
CO[C@@H]1CN(C)C(=O)c2ccc(NS(=O)(=O)c3ccc(C)cc3)cc2OC[C@@H](C)N(C(=O)NC(C)C)C[C@H]1C	inactive
C[C@H](O)C#Cc1ccc2c(c1)O[C@@H](CN(C)Cc1ccc(-c3ccccc3)cc1)[C@H](C)CN([C@H](C)CO)S2(=O)=O	inactive
Cc1cc(C(=O)Nc2cccc(O)c2)co1	inactive
CC1(C)CC(=O)c2cnc(NC(=O)c3ccco3)nc2C1	inactive
